B1: design_621_7e0052dc-ae49-49a0-b99f-9f3ee649cc2f_121_dldesign_0_cycle1_af2pred (protein)
chain: EEAERKARTAELLKEAIHLGFRGIAVGPEYIKEGAKKLEEAAKLLPEKKPLLEKMAELAKKAAESTPTEALQLTLEMIEIAKEVVE
B2: design_620_fbd04095-bef7-46a9-992d-f2cb8915922f_2199_dldesign_0_cycle1_af2pred (protein)
chain: AEAAAQAARASVAAARAAVKDARRIAENAKTPEQLESAKKVLEVARALAEDAERNAKAAGDEELVKLAEEARKEAEEAEKKVREKAEE
B3: design_621_7e0052dc-ae49-49a0-b99f-9f3ee649cc2f_375_dldesign_0_cycle1_af2pred (protein)
chain: SQAAQIALNAAKSLAENIKKYAEVMSEEEAKGAIELLYDLAKYAKKEDPELGKKAEKIAEEAKKYVEKVFKEKKEEEEK
B4: design_620_fbd04095-bef7-46a9-992d-f2cb8915922f_2334_dldesign_0_cycle1_af2pred (protein)
chain: LTEEEQKELIIDTIKGLAESAKQFAKASGDPELAKQAEKVAELAKKAIEVTKKGTLEDGVKALSEVSKATMEVAKAA
B5: design_620_fbd04095-bef7-46a9-992d-f2cb8915922f_1950_dldesign_0_cycle1_af2pred (protein)
chain: GVAETLKRNLEAAERILKEGEELFETDPAAGAAKFKSAELLATGVVATAEADPSVPEEILKRAKELAKRAKEALEEAEKKVEELKA
B6: design_620_fbd04095-bef7-46a9-992d-f2cb8915922f_2282_dldesign_0_cycle1_af2pred (protein)
chain: AAAEGQALVKQATAYAEEALRLAREGGDPEEVAAKLNLAATYAIKAMNLPATQAQGAKVMDYLGEVAREVAAIRAARAAA
B7: design_620_fbd04095-bef7-46a9-992d-f2cb8915922f_2025_dldesign_0_cycle1_af2pred (protein)
chain: GLAEVLRASGLALEAYELAEKLAKENPEEGRKAFQEAARLSLRAAARALAIARAFPEIAEFALRLAQRLVELAAEAAEKARELEA
B8: design_620_fbd04095-bef7-46a9-992d-f2cb8915922f_2241_dldesign_0_cycle1_af2pred (protein)
chain: AEKVRELADQMVAIAREAAEKGLSPAEIGAANGQVVDLLEEAYRLAKESGASQEVLDYLNAKNAEANRLLLAAQRA
B9: design_621_7e0052dc-ae49-49a0-b99f-9f3ee649cc2f_216_dldesign_0_cycle1_af2pred (protein)
chain: RMAEVAERIRRTAEEVREGDAETAVRLAAEVLELARREGNEASAHLAANALRAARAGDVERAVVYLEAAAEITALS
B10: design_620_fbd04095-bef7-46a9-992d-f2cb8915922f_2412_dldesign_0_cycle1_af2pred (protein)
chain: ADGSRLTEAFRVAAEARRVGEEAGKLLGEEALEEAERAAAELRRLLAAAMRAMAAGTGADEAVNAALDAARAALAEFEERLKEAR
B11: design_621_7e0052dc-ae49-49a0-b99f-9f3ee649cc2f_147_dldesign_0_cycle1_af2pred (protein)
chain: MEAAAEIALKTAKAMTKSAVAAAEAGNLEDARQIAETAKEILEATAKKVSPELAKKLKEAAKKATAEAEAAVKAAAARLAA
B12: design_621_7e0052dc-ae49-49a0-b99f-9f3ee649cc2f_162_dldesign_0_cycle1_af2pred (protein)
chain: MGELFAALIEAMRLASEAARLAKAGEKEEAKEKLEKALKLVGEVAKATGTTAIYDETAKKAEASSLEEAARAVMSGAAKIISEAAKKA
B13: design_621_7e0052dc-ae49-49a0-b99f-9f3ee649cc2f_290_dldesign_0_cycle1_af2pred (protein)
chain: AAAALERAARIALAAAKAMLRTAEATGNAAAAAVAADLAAYAAATARAAGPALAPLAAEAEAVEARARALAA
B14: design_620_fbd04095-bef7-46a9-992d-f2cb8915922f_2436_dldesign_0_cycle1_af2pred (protein)
chain: EAAKEAEKAYKEAKEAAAAALAAADAAADKVPATAVDVLKRTVTANLKQAEKALKAGDAKAVKAQKKQLELLKEGAAAAA
B15: design_621_7e0052dc-ae49-49a0-b99f-9f3ee649cc2f_282_dldesign_0_cycle1_af2pred (protein)
chain: ARAKIVEAAKKAAKEAEAATTRGEVLVALAKAAAVFNRVGDAAGAARVSAAIVQATQLDAAEAKKLAVEVLTAIAEEAA
B16: design_620_fbd04095-bef7-46a9-992d-f2cb8915922f_1968_dldesign_0_cycle1_af2pred (protein)
chain: DAAVQAAVAAGQAAAERARETGERAREAGDEETAARLEALAQSVDILADGAAATKDAHAAATLQTLVRQAEREVEEAERRLEA
B17: design_620_fbd04095-bef7-46a9-992d-f2cb8915922f_1927_dldesign_0_cycle1_af2pred (protein)
chain: AAAQAALEKMKALAEQALAEIKALSQKDQASIDQGIAVLSRTVTELMTAANQYPEVAAQYAQLAVDLLEQSSKYIRAGRARVAAKEAA
B18: design_620_fbd04095-bef7-46a9-992d-f2cb8915922f_2277_dldesign_0_cycle1_af2pred (protein)
chain: GAAAERAALRDAALAEVDALLAAGAAAAAAAASPVAALLDAHRAAAEVIARLRERDPAAGEEVAAEAQARFSALLRQASASVVA
B19: design_621_7e0052dc-ae49-49a0-b99f-9f3ee649cc2f_407_dldesign_0_cycle1_af2pred (protein)
chain: SEAQRLYDAAKTWADIANAAIQQAAADPSTAAVAVAAAKAAVASAKRLAEKAEKLAAKKPEYAPLAKDAKAAVAAAAAAAKAAAA

These binders were tested against CD276, Q5ZPR3.
Sequence of CD276, Q5ZPR3 (Q5ZPR3 whole entry): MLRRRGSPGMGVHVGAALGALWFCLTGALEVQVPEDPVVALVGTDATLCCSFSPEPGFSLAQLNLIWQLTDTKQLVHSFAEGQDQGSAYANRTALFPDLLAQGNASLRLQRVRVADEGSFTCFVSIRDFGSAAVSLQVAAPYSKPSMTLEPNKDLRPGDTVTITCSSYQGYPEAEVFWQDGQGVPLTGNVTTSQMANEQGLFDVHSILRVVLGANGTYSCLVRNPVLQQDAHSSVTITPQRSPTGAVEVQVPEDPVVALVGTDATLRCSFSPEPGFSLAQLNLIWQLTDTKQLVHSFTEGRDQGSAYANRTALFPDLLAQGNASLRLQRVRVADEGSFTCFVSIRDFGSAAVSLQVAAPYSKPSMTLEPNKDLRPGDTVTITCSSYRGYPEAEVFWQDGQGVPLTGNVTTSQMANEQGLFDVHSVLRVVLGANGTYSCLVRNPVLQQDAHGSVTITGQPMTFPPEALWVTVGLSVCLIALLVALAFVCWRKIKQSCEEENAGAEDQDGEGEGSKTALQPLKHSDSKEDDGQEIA

Binding in a display sort, inactive:
B1 not found
B2 not found
B3 not found
B4 not found
B5 not found
B6 not found
B7 not found
B8 not found
B9 not found
B10 not found
B11 not found
B12 not found
B13 not found
B14 not found
B15 not found
B16 not found
B17 not found
B18 not found
B19 not found

Reference: PMC13494018
